Test results published in PubChem BioAssay (Tox21).
Results filed as inconclusive are left out. A call without a number means that no potency is given here. Unmarked numbers belong to inactive results. The source made the active and inactive calls. Unless noted, the call rests on the fitted dose curve.

Tests used:
[1] = qHTS assay to identify small molecule agonists of the peroxisome proliferator-activated receptor delta (PPARd) signaling pathway - cell viability counter screen (AID 743211; active means well fitted curve in the direction sought with a large enough effect in the repeat runs; an effect the other way counts as inactive or inconclusive; further: nearly all actives have a fitted effect of over 55% in size)
Method in brief: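 Multiplexed format: after the 2 h room-temperature LiveBLAzer B/G FRET step, CellTiter-Glo was added to the same wells. Luminescence after 30 min gave cell viability; compound exposure was 17 h at 37C.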

[2] = biological target: Peroxisome proliferator-activated receptor delta (Homo sapiens) (UniProt Q03181); experiment: qHTS assay to identify small molecule agonists of the peroxisome proliferator-activated receptor delta (PPARd) signaling pathway (AID 743212)
Chain of Peroxisome proliferator-activated receptor delta (Homo sapiens) (Q03181 whole entry, looked up): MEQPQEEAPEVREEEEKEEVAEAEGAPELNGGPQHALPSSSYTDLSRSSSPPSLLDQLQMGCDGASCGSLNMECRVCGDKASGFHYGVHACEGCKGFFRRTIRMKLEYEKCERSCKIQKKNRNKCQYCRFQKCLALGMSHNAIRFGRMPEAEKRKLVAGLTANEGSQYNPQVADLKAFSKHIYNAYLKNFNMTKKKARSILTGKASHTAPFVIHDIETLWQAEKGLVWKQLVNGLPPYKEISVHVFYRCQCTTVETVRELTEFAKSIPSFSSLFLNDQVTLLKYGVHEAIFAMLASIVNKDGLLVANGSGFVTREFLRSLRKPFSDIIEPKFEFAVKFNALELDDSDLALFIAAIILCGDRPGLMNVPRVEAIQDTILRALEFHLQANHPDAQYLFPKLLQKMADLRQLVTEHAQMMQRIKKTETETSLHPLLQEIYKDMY
Method in brief: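 HEK293H UAS-bla reporter cells, human PPARd system; compounds delivered in DMSO after 5 h plating, then at 37 C. Beta-lactamase FRET read, 2 h RT substrate step.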

[3] = qHTS assay to identify small molecule antagonists of the peroxisome proliferator-activated receptor delta (PPARd) signaling pathway - cell viability counter screen (AID 743213; active means well fitted curve in the direction sought with a large enough effect in the repeat runs; an effect the other way counts as inactive or inconclusive; further: nearly all actives have a fitted effect of over 50% in size)
Method in brief: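 Agonist-stimulated (L165041, 300 nM final) HEK293H PPARd UAS-bla cells are exposed to compounds for 17 h at 37 C, and ATP-based luminescence (CellTiter-Glo) from the same wells reports cytotoxicity.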

[4] = biological target: Bile acid receptor (Homo sapiens) (UniProt Q96RI1); experiment: qHTS assay to identify small molecule antagonists of the farnesoid-X-receptor (FXR) signaling pathway (AID 743217; active means well fitted inhibition curve with a large enough effect in the signal ratio in the repeat runs, not every such curve was filed as active; the % refers to the signal ratio)
Chain of Bile acid receptor (Homo sapiens) (Q96RI1 whole entry, looked up): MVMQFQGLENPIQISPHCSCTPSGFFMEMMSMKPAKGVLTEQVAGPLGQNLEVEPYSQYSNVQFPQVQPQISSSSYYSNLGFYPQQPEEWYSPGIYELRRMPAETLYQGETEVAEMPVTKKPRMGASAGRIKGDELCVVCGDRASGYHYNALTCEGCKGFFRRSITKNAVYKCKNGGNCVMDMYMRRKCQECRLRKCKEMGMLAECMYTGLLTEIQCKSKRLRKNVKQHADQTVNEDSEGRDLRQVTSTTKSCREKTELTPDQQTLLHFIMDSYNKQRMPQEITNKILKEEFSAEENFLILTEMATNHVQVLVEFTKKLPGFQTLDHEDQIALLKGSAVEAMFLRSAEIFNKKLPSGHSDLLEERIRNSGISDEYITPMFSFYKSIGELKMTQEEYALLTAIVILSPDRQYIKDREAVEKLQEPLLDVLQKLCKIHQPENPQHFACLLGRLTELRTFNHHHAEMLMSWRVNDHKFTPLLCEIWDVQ
Method in brief: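 Antagonist mode against 50 uM (final) chenodeoxycholic acid stimulation in FXR-bla HEK 293T cells, 16 h at 37 °C. Inhibition detected as reduced beta-lactamase activity via LiveBLAzer B/G FRET fluorescence after 2 h at room temperature.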

[5] = biological target: Bile acid receptor (Homo sapiens) (UniProt Q96RI1); experiment: qHTS assay to identify small molecule agonists of the farnesoid-X-receptor (FXR) signaling pathway (AID 743220; active means well fitted activation curve with a large enough effect in the signal ratio in the repeat runs, not every such curve was filed as active; the % refers to the signal ratio)
Method in brief: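 Beta-lactamase reporter under UAS control in GeneBLAzer FXR HEK 293T cells (5000/well) measured with LiveBLAzer FRET substrate after 2 h at room temperature. Compound exposure lasted 16 h at 37C.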

[6] = qHTS assay to identify small molecule antagonists of the farnesoid-X-receptor (FXR) signaling pathway - cell viability counter screen (AID 743221; active means well fitted cell-killing curve with a large enough effect in the repeat runs, not every such curve was filed as active; further: nearly all actives have a fitted effect of over 50% in size)
Method in brief: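 CellTiter-Glo, 30 min RT, luminescence; same wells as the LiveBLAzer FRET read. Cells: FXR-UAS-bla HEK 293T. Treatment: compound with chenodeoxycholic acid 50 uM final, 16 h at 37 C.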

[7] = qHTS assay to identify small molecule agonists of the vitamin D receptor (VDR) signaling pathway - cell viability counter screen (AID 743224; active means well fitted curve in the direction sought with a large enough effect in the repeat runs; an effect the other way counts as inactive or inconclusive; further: series mostly up to about 63 µM; nearly all actives have a fitted effect of over 50% in size)
Method in brief: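 Viability is measured in the same wells as the VDR-bla reporter assay: after 16 h compound treatment and 2 h substrate loading, CellTiter-Glo is added and luminescence read 30 min later.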

[8] = qHTS assay to identify small molecule agonists of the NFkB signaling pathway (AID 1159509; active means well fitted curve in the direction sought with a large enough effect in the signal ratio in the repeat runs, not every such curve was filed as active; the % refers to the signal ratio; further: series mostly up to about 61 µM)
Method in brief: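 NFkB-bla ME-180 cells with a beta-lactamase reporter under an NF-kB response element were plated overnight, treated with compounds in DMSO for 5 hr at 37 C, then loaded with FRET substrate for 1.5 hr at room temperature.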

[9] = qHTS assay to identify small molecule agonists of the NFkB signaling pathway - cell viability counter screen (AID 1159515); further: series mostly up to about 61 µM; nearly all actives have a fitted effect of over 55% in size
Method in brief: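 Multiplexed viability readout: after the 5 hr compound exposure and 1.5 hr FRET substrate step, CellTiter-Glo reagent went into the same NFkB-bla ME-180 wells; ATP luminescence was measured after 30 min at room temperature.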

[10] = qHTS assay to identify small molecule agonists of the endoplasmic reticulum stress response signaling pathway (AID 1159516; active means well fitted activation curve with a large enough effect in the signal ratio in the repeat runs, not every such curve was filed as active; the % refers to the signal ratio)
Method in brief: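 Tox21 10K library screened in quantitative HTS format on ESRE-bla HeLa cells, a beta-lactamase reporter under ER stress response element control; 5 hr treatment, FRET read.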

[11] = qHTS assay to identify small molecule agonists of the endoplasmic reticulum stress response signaling pathway - cell viability counter screen (AID 1159517); further: series mostly up to about 61 µM; nearly all actives have a fitted effect of over 50% in size
Method in brief: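 Cells, HeLa ESRE-bla; density, 1,500/well; dosing, 5 hr at 37 C, 5% CO2; readout, CellTiter-Glo luminescence after 30 min RT.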

[12] = qHTS assay to identify small molecule antagonists of the retinoid-related orphan receptor gamma (ROR-gamma) signaling pathway - cell viability counter screen (AID 1159520; active means well fitted curve in the direction sought with a large enough effect in the repeat runs; an effect the other way counts as inactive or inconclusive; further: nearly all actives have a fitted effect of over 50% in size; further: potency means the concentration at half of the fitted maximal effect)
Method in brief: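 Cytotoxicity was read from cellular ATP (CellTiter-Glo luminescence) after 16 hr at 37 C with 1 uM doxycycline induction. The inducer was added 2 hr after compound transfer to Tet-on ROR gamma CHO cells.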

[13] = biological target: Nuclear receptor ROR-gamma (Homo sapiens) (UniProt P51449); experiment: qHTS assay to identify small molecule antagonists of the retinoid-related orphan receptor gamma (ROR-gamma) signaling pathway (AID 1159521; active means well fitted curve in the direction sought with a large enough effect in the repeat runs; an effect the other way counts as inactive or inconclusive; further: nearly all actives have a fitted effect of over 50% in size; further: potency means the concentration at half of the fitted maximal effect)
Method in brief: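 Readout: ONE-Glo luciferase luminescence, 30 min at room temperature. System: Tet-on RORγ CHO, RORE-LUC. Sequence: compound 2 h, doxycycline 1 uM final, 16 h at 37 C.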

[14] = qHTS assay to identify small molecule agonists of the AP-1 signaling pathway (AID 1159526)
[15] = biological target: Peroxisome proliferator-activated receptor delta (Homo sapiens) (UniProt Q03181); experiment: qHTS assay to identify small molecule antagonists of the peroxisome proliferator-activated receptor delta (PPARd) signaling pathway (AID 743215; active means well fitted inhibition curve with a large enough effect in the signal ratio in the repeat runs, not every such curve was filed as active; the % refers to the signal ratio; further: series mostly up to about 62 µM)
Method in brief: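 Inhibition of L165041-driven (300 nM final) PPARd signaling is scored in HEK293H UAS-bla cells. Exposure lasts 17 h at 37 C; beta-lactamase activity is then read by FRET substrate fluorescence after 2 h at room temperature.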

[16] = qHTS assay to identify small molecule agonists of the farnesoid-X-receptor (FXR) signaling pathway - cell viability counter screen (AID 743218; active means well fitted curve in the direction sought with a large enough effect in the repeat runs; an effect the other way counts as inactive or inconclusive; further: nearly all actives have a fitted effect of over 45% in size; further: potency means the concentration at half of the fitted maximal effect)
Method in brief: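 Cytotoxicity counter-screen run in parallel, same wells: FXR-UAS-bla HEK 293T cells dosed 16 h at 37 C, viability read by CellTiter-Glo luminescence after 30 min at room temperature.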

[17] = biological target: Vitamin D3 receptor (Homo sapiens) (UniProt P11473); experiment: qHTS assay to identify small molecule agonists of the vitamin D receptor (VDR) signaling pathway (AID 743222)
Chain of Vitamin D3 receptor (Homo sapiens) (P11473 whole entry, looked up): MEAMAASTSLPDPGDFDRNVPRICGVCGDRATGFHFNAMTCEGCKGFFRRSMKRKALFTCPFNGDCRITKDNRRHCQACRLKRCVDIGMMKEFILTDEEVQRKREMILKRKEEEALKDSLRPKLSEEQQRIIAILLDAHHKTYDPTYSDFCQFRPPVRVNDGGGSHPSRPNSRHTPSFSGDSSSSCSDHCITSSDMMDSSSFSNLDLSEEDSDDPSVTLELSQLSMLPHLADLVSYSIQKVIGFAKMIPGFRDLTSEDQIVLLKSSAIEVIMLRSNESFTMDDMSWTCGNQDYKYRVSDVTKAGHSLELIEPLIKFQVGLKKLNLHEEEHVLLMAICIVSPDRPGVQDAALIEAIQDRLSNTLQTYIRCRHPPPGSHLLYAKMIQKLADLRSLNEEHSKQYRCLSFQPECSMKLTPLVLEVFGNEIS
Method in brief: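 Quantitative HTS agonist-mode screen: compounds in DMSO were pin-transferred onto VDR-bla cells and incubated 16 h at 37C, 5% CO2. Reporter activity was detected with LiveBLAzer B/G FRET substrate after 2 h at room temperature.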

[18] = biological target: Vitamin D3 receptor (Homo sapiens) (UniProt P11473); experiment: qHTS assay to identify small molecule antagonists of the vitamin D receptor (VDR) signaling pathway (AID 743223; active means well fitted inhibition curve with a large enough effect in the signal ratio in the repeat runs, not every such curve was filed as active; the % refers to the signal ratio)
Method in brief: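 After VDR-bla cells are plated and left 4 h at 37C, DMSO-dissolved compounds and 3 nM (final) calcitriol agonist are added. Incubation continues 16 h at 37C; FRET beta-lactamase substrate then develops 2 h at room temperature.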

[19] = qHTS assay to identify small molecule agonists of the AP-1 signaling pathway - cell viability counter screen (AID 1159525); further: nearly all actives have a fitted effect of over 55% in size; further: potency means the concentration at half of the fitted maximal effect
Method in brief: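 Luminescent ATP readout (Cell Titer Glo, 30 min RT), normalised to DMSO and tetra n-octyl ammonium bromide controls. Cells were ME-180 AP-1-bla in 0.5% dialyzed FBS Opti-MEM, with a 5 h, 37 °C compound exposure.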

Structure (SMILES) | Potency [1] | outcome [2] | outcome [3] | Potency [4] | outcome [5] | outcome [6] | Potency [7] | outcome [8] | outcome [9] | outcome [10] | Potency [11] | Potency [12] | Potency [13] | outcome [14] | outcome [15] | Potency [16] | outcome [17] | outcome [18] | Potency [19]
C[C@]1(O)CC[C@H]2[C@@H]3CCC4=CC(=O)CC[C@]4(C)[C@@]3(F)[C@@H](O)C[C@@]21C | inactive | inactive | inactive | inactive | inactive | inactive | inactive | inactive | inactive | inactive | inactive | inactive | inactive | inactive | – | – | – | – | –
CC(Oc1ccc(Oc2ncc(C(F)(F)F)cc2Cl)cc1)C(=O)O (stereo unspecified) | – | – | inactive | – | – | – | inactive | inactive | inactive | inactive | inactive | inactive | 27.3 µM (active) | inactive | inactive | 21.9 µM (active) | inactive | inactive | inactive
Nc1cnn(-c2ccccc2)c(=O)c1Cl | – | – | inactive | – | – | inactive | – | inactive | inactive | inactive | inactive | inactive | inactive | inactive | inactive | inactive | inactive | – | inactive
CCS(=O)(=O)CCSP(=O)(OC)OC | – | inactive | – | – | – | inactive | inactive | inactive | inactive | inactive | inactive | inactive | inactive | inactive | inactive | inactive | inactive | – | inactive
CCC1(c2ccccc2)C(=O)N=C(O)NC1=O (stereo unspecified) | inactive | inactive | inactive | – | – | inactive | – | inactive | inactive | inactive | inactive | inactive | inactive | inactive | inactive | inactive | inactive | inactive | –
N#CC(CCc1ccc(Cl)cc1)(Cn1cncn1)c1ccccc1 (stereo unspecified) | – | inactive | – | inactive | inactive | inactive | inactive | inactive | inactive | inactive | inactive | 54.5 µM (active) | 27.3 µM (active) | – | inactive | inactive | inactive | inactive | 54.9 µM (active)
CN(N=O)C(N)=O | inactive | – | – | inactive | inactive | inactive | inactive | inactive | inactive | inactive | inactive | inactive | inactive | – | – | inactive | inactive | inactive | inactive
